Six molecules from PubChem BioAssay can be followed below.

A number with no mark means an inactive call.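 The calls were made as follows: active = RAM network inhibition above 8.4% in each of two replicates, 3 SD over the compound average; inconclusive = above 8.4% inhibition in only one replicate; inactive = 8.4% inhibition or less in each replicate.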

This assay is described as follows: RAM signaling pathway blockade in yeast – S. cerevisiae, Pdr1DBD-CYC8 efflux-inhibited sensitized strain, primary screen (AID 1298).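 Also: 0% = DMSO untreated cells without growth and 100% = 10 µM 1-NA-PP1 full growth; higher means more yeast growth rescued from 5-FOA killing.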 To be noted: S. cerevisiae cbk1-as DSE1-URA3 strain, 5-FOA growth OD615, 2 d; at 50 µM; hits give high values.
Regarding `COc1ccc(OC)c(NC(=O)Cn2cnc3c(cnn3-c3ccccc3)c2=O)c1`, the RAM network inhibition was 0.95%. For the molecule `Cc1cc(C)n2nc(S(=O)(=O)N(CC(C)C)CC(C)C)nc2n1`, the RAM network inhibition is 0.22%. The same measure for `Cc1cccc(N2CCN(c3nc4ccc(Cl)cc4n4cnnc34)CC2)c1C`: -0.95%; for `O=C(O)c1cccc(-n2cnnn2)c1`: 4.03%. With `CN(C)CCCNc1ncnc2c1cnn2-c1ccccc1`, the RAM network inhibition was -0.77%. The same measure for `O=C(Nc1nc(-c2ccccc2)cs1)c1cccs1`: 2.45%.
